Measured values: PubChem BioAssay (EPA / NIEHS)
Inconclusive results are not listed. The source made the active and inactive calls. The calls were made as follows, unless noted: active = hit-call score of the fitted dose curve at least 0.9, where 1 is the maximum; inactive = score below 0.9.

Experiments:
[1] = CCTE_Mundy_HCI_Cortical_Synap_Neur_Matur_NeuriteSpotCountPerNeuron: CCTE's Synaptogenesis and Neurite Maturation Assay in rat cortical cells for Neurite Spot Count per Neuron Count, Mundy Lab (AID 2284215)
Outline: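 Rat primary cortical cultures given AraC at DIV 5, dosed from DIV 7 to DIV 12 with media change. Fixed, stained for MAP2, synaptophysin and Hoechst; neurite-associated synaptophysin puncta per neuron quantified by high-content imaging versus DMSO.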

[2] = CCTE_Mundy_HCI_Cortical_Synap_Neur_Matur_SynapseCount: CCTE's Synaptogenesis and Neurite Maturation Assay in rat cortical cells for Synapse Count, Mundy Lab (AID 2284218)
Outline: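 Endpoint: synapses/neuron by HCI (synaptophysin puncta on MAP2-labelled neurites, Hoechst nuclei). Rat primary cortical cells, AraC DIV 5, dosed DIV 7, fixed DIV 12; DMSO negative control.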

[3] = CCTE_Mundy_HCI_Cortical_Synap_Neur_Matur_NeuriteCount: CCTE's Synaptogenesis and Neurite Maturation Assay in rat cortical cells for Neurite Count, Mundy Lab (AID 2284222);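 also: exposure from day 7 to day 12 in vitro with readout at day 12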
Outline: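 Chemical exposure runs DIV 7–12 in rat cortical cultures, glia suppressed by AraC at DIV 5; measurement is at DIV 12. Imaging-derived neurite counts are fitted against DMSO baseline.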

[4] = CCTE_Mundy_HCI_Cortical_Synap_Neur_Matur_CellBodySpotCount: CCTE's Synaptogenesis and Neurite Maturation Assay in rat cortical cells for Cell Body Spot Count, Mundy Lab (AID 2284223)
Outline: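 Primary rat cortical cultures, AraC added at DIV 5; dosed DIV 7 through DIV 12 […]. Fixed, stained for MAP2 and synaptophysin with Hoechst; cell body-associated synaptophysin puncta per neuron counted by high-content imaging, loss vs DMSO.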

[5] = CCTE_Mundy_HCI_hNP1_Pro_ResponderAvgInten: CCTE's Proliferation Assay in human neuroprogenitor cells, Mundy Lab (AID 2284224; active = hit-call score of the fitted dose curve at least 0.9, where 1 is the maximum;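 also: human neural progenitor cells hNP1 derived from WA09 embryonic stem cells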)
Outline: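 Human neuroprogenitors (hNP1, WA09 lineage) receive test chemical after 40 to 44 hours of attachment. A four-hour BrdU pulse begins twenty hours later, followed by fixation and high content imaging; signal is referenced to DMSO controls.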

[6] = UKN2_HCS_IMR90_cell_viability: Viability Assessment in the University of Konstanz (UKN) Leist Lab Neural Crest Cell Migration Assay in human induced IMR90 Pluripotent Stem Cells (UKN2) (AID 2284233);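 also: viability of neural crest cells differentiated from IMR90 iPSC measured by calcein-AM fluorescence imaging; cells exposed to compound for 24 h after a 24 h migration phase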
Outline: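 cMINC format, iPSC-derived neural crest (IMR90); 24 h migration (EGF/FGF, N2-S), then 24 h toxicant. Calcein-AM/H-33342 stain 30 min; fluorescence intensity by HCS; DMSO-normalised, bidirectional fitting.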

[7] = CCTE_Mundy_HCI_hNP1_Casp3_7: CCTE's Caspase-Glo 3/7 Assay in human neuroprogenitor cells for Apoptosis, Mundy Lab (AID 2284240)
Outline: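 Neuroepithelial-lineage stem cells from WA09 embryonic cells were treated with chemicals after 40–44 h of culture. Twenty-four hours later, caspase-3/7 activation was detected luminescently after a 30 min room-temperature reagent step, with DMSO as baseline.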

[8] = CCTE_Mundy_HCI_hNP1_CellTiter: CCTE's Cell Titer-Glo 2 Assay in human neuroprogenitor cells for Viability, Mundy Lab (AID 2284241; active = hit-call score of the fitted dose curve at least 0.9, where 1 is the maximum)
Outline: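 Measures ATP content in human neural progenitors derived from WA09 embryonic cells. Read-out at 26.5 hours after dosing, with DMSO serving as the negative control and baseline.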

[9] = CCTE_Mundy_HCI_Cortical_Synap_Neur_Matur_NeuronCount: CCTE's Synaptogenesis and Neurite Maturation Assay in rat cortical cells for Neuron Count, Mundy Lab (AID 2284242; active = hit-call score of the fitted dose curve at least 0.9, where 1 is the maximum)
Outline: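 Measured at DIV 12: fluorescently labelled neurons (Hoechst nuclei, MAP2) in rat primary cortical cultures, counted by high-content imaging. AraC suppressed glia from DIV 5; DMSO served as negative control.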

[10] = IUF_NPC2c_oligodendrocyte_migration_120hr: Leibniz Research Institute for Environmental Medicine (IUF) 120-hour Neural Progenitor Cell Migration Assay for Oligodendrocyte Migration (NPC2c) (AID 2284297);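 also: O4-positive oligodendrocyte migration distance divided by radial glia migration distance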
Outline: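 Human fetal neural progenitor spheres (0.3 mm) are plated on poly-D-lysine/laminin in N2 differentiation medium and exposed for 120 h, with half-medium renewal at day 3. Oligodendrocyte (O4+) migration distance comes from ICC imaging, normalised to radial glia migration.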

[11] = IUF_NPC2a_radial_glia_migration_120hr: Leibniz Research Institute for Environmental Medicine (IUF) 120-hour Neural Progenitor Cell Migration Assay for Radial Glia Migration (NPC2a) (AID 2284298)
Outline: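 Human fetal-cortex neural progenitor spheres (0.3 mm) plated on poly-D-lysine/laminin in N2 differentiation medium, exposed 120 h at 37C with half-medium renewal at day 3. Radial glia migration distance (um) measured from Hoechst-stained nuclei images; DMSO baseline.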

[12] = IUF_NPC2a_radial_glia_migration_72hr: Leibniz Research Institute for Environmental Medicine (IUF) 72-hour Neural Progenitor Cell Migration Assay for Radial Glia Migration (NPC2a) (AID 2284299)
Outline: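 Spheres of human primary neural progenitors migrate on poly-D-lysine/laminin under compound exposure at 37C, 5% CO2. The 72 h radial glia migration distance comes from brightfield images, measured manually.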

[13] = IUF_NPC2b_neuronal_migration_120hr: Leibniz Research Institute for Environmental Medicine (IUF) 120-hour Neural Progenitor Cell Migration Assay for Neuron Migration (NPC2b) (AID 2284300)
Outline: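 0.3 mm hNPC spheres on poly-D-lysine/laminin in N2 differentiation medium exposed 120 h, half-medium refresh day 3; 7 concentrations, DMSO max 0.1%. Neuron (TUBB3) distance from sphere core by ICC imaging, normalised to radial glia migration.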

[14] = IUF_NPC3_neuronal_differentiation_120hr: Leibniz Research Institute for Environmental Medicine (IUF) 120-hour Neuronal Differentiation Assay (NPC3) (AID 2284301)
Outline: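 Neuronal differentiation of primary human neural progenitors measured by high-content imaging: percent TUBB3+ of Hoechst+ nuclei within migrated area at 120 h, seven-point serial dilution plus solvent control, gain or loss relative to DMSO.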

[15] = IUF_NPC4_neurite_length_120hr: Leibniz Research Institute for Environmental Medicine (IUF) 120-hour Neuronal Morphology Assay for Neurite Length (NPC4) (AID 2284302)
Outline: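 Neurons from differentiating human fetal neural progenitor spheres are scored for average neurite length after five days of compound exposure. Fitting uses DMSO as negative control.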

[16] = IUF_NPC5_oligodendrocyte_differentiation_120hr: Leibniz Research Institute for Environmental Medicine (IUF) 120-hour Oligodendrocyte Differentiation Assay (NPC5) (AID 2284304; active = hit-call score of the fitted dose curve at least 0.9, where 1 is the maximum;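 also: primary human fetal neural progenitor spheres plated to migrate and differentiate; share of O4-positive cells among Hoechst nuclei found by CNN image analysis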)
Outline: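 Human fetal neural progenitor spheres (0.3 mm) plated on poly-D-lysine/laminin in N2 differentiation medium and exposed for 120 h at 7 concentrations, with half-medium renewal at day 3. O4-positive cells identified by CNN, expressed as percent of Hoechst nuclei.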

[17] = IUF_NPC4_neurite_area_120hr: Leibniz Research Institute for Environmental Medicine (IUF) 120-hour Neuronal Morphology Assay for Neurite Area (NPC4) (AID 2284305; active = hit-call score of the fitted dose curve at least 0.9, where 1 is the maximum)
Outline: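 Endpoint at 120 h: automated imaging of TUBB3/Hoechst-stained differentiating human neural progenitor spheres, neurite area per neuron from skeletonization. DMSO solvent control, not above 0.1%, set the baseline; medium was half-replaced on day 3.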

[18] = IUF_NPC2-5_cytotoxicity_72hr: Cytotoxicity Assessment at 72 hours in the Leibniz Research Institute for Environmental Medicine (IUF) Neural Progenitor Cell Migration and Differentiation Assay for Cytotoxicity (NPC2-5) (AID 2284306; active = hit-call score of the fitted dose curve at least 0.9, where 1 is the maximum;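 also: LDH release into supernatant measured by resorufin fluorescence marking membrane damage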)
Outline: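 Primary human neural progenitor spheres migrate and differentiate on laminin. Compound is present from the start of differentiation, with DMSO kept at or below 0.1%. At 72 h, supernatant LDH is quantified fluorometrically, with values fitted in the positive direction.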

[19] = IUF_NPC2-5_cytotoxicity_120hr: Cytotoxicity Assessment at 120 hours in the Leibniz Research Institute for Environmental Medicine (IUF) Neural Progenitor Cell Migration and Differentiation Assay (NPC2-5) (AID 2284307; active = hit-call score of the fitted dose curve at least 0.9, where 1 is the maximum)
Outline: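 Human fetal (GW 16-19) neural progenitor spheres (0.3 mm) plated on poly-D-lysine/laminin in N2 differentiation medium, exposed 120 h with half-medium renewal at day 3; 7 concentrations plus solvent control, DMSO ≤0.1%. LDH release in supernatant read by resorufin fluorescence.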

[20] = IUF_NPC2-5_cell_number_120hr: Cell Number Assessment at 120 hours in the Leibniz Research Institute for Environmental Medicine (IUF) Neural Progenitor Cell Migration and Differentiation Assay (NPC2-5) (AID 2284308);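 also: count of Hoechst-stained nuclei in migration zone around plated human neural progenitor spheres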
Outline: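 Human fetal neural progenitor spheres (0.3 mm) plated on poly-D-lysine/laminin in N2 differentiation medium, exposed five days across 7 concentrations with half-medium refresh at day 3. Hoechst-positive nuclei counted in migration area at 120 h, relative to DMSO.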

[21] = IUF_NPC2-5_viability_120hr: Viability Assessment at 120 hours in the Leibniz Research Institute for Environmental Medicine (IUF) Neural Progenitor Cell Migration and Differentiation Assay (NPC2-5) (AID 2284312)
Outline: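 Human fetal (GW 16-19) neural progenitor spheres of 0.3 mm were plated on poly-D-lysine/laminin in N2 differentiation medium and exposed from day 0 for 120 h, with half-medium refresh at day 3. Viability was read as alamar blue resazurin-to-resorufin fluorescence against DMSO.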

[22] = IUF_NPC1_cytotoxicity_72hr: Cytotoxicity Assessment at 72 hours in the Leibniz Research Institute for Environmental Medicine (IUF) Neural Progenitor Cell Proliferation Assay (NPC1) (AID 2284332; active = hit-call score of the fitted dose curve at least 0.9, where 1 is the maximum;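 also: rising LDH signal means more cytotoxicity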)
Outline: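 Readout is fluorescence from LDH-dependent resazurin conversion, sampled from culture medium after compound contact lasting 72 h. Each well holds one 0.25-0.35 mm human progenitor sphere kept at 37C, 5% CO2 with EGF and FGF.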

[23] = CCTE_Mundy_HCI_iCellGluta_NOG_NeuronCount: CCTE's Neurite Outgrowth Assay in iCellGluta cells for Neuron Count, Mundy Lab (AID 2284340; active = hit-call score of the fitted dose curve at least 0.9, where 1 is the maximum;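 also: cells fixed about 48 h after compound addition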)
Outline: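 Neuron count read by automated high-content imaging of Hoechst 33342 and betaIII-tubulin/Alexa Fluor-488 labelling in human iPSC glutamatergic neurons. Activity fitted relative to DMSO.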

[24] = CCTE_Mundy_HCI_iCellGluta_NOG_NeuriteCount: CCTE's Neurite Outgrowth Assay in iCellGluta cells for Neurite Count, Mundy Lab (AID 2284342; active = hit-call score of the fitted dose curve at least 0.9, where 1 is the maximum;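 also: chemical exposure about 48 hours starting 2 hours after plating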)

Measured: outcome

CCOP(=O)(Oc1cnc(C(C)(C)C)nc1)OC(C)C (centres undefined)
inactive: [1] | [2] | [3] | [4] | [5] | [6] | [7] | [8] | [9] | [10] | [11] | [12] | [13] | [14] | [15] | [16] | [17] | [18] | [19] | [20] | [21] | [22] | [23] | [24]
